Hits are enriched below; roughly 12% of the tested compounds scored in any of these assays.
Pf growth 96h – P. falciparum growth inhibition at 96 hour, primary screen for plastid delayed-death inhibitors; actives 6.9% (n = 320,000); Potency, µM (doses to about 28.7 µM), for the others: at the highest dose activity change, negative = inhibition, actives largely listed as inhibitors; P. falciparum luciferase reporter growth, 96 h; also: % is scaled to controls: 0 for no effect and ±100 for the full control effect
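Infected RBCs, 2% Hct / 0.05% parasitemia final; luciferase-reporter P. falciparum; cpd 96 h, 37 C, 5% CO2; luciferase detection reagent; luminescence.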
Sm TGR block – inhibitors of Schistosoma mansoni thioredoxin glutathione reductase; actives 3% (n = 360,000); purified TGR, DTNB reduction, TNB absorbance 405 nm; Q962Y6; Potency, µM (titrated, usually from 114 µM), inactives show top-dose activity change, negative = inhibition, most hits filed as inhibitors; also: % is scaled to controls: 0 for no effect and ±100 for the full control effect; nearly all actives have a fitted effect of over 60% in size
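TGR 20 nM + NADPH 100 uM (dispensed conc.), cpd preinc 15 min RT; start with NADPH (500 uM addition) then DTNB (15 mM addition). Kinetic TNB absorbance, 405 nm filter. Four-parameter Hill fit across titration.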
Pf growth 48h – inhibits P. falciparum growth in the first generation, 48 h; P. falciparum luciferase growth in erythrocytes, 48 h; Potency, µM (highest dose often 28.7 µM), inactives show at the top dose activity change, negative = inhibition, actives largely listed as inhibitors; actives 5.9% (n = 310,000); also: % is scaled to controls: 0 for no effect and ±100 for the full control effect
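In quantitative HTS format, infected erythrocytes bearing luciferase-reporter parasites were treated for a single generation at 37 C. Luminescence after adding detection reagent served as the growth measure.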
SARS PLP yeast – blocks SARS-CoV papain-like protease in a yeast assay; actives 0.19% (n = 330,000); S. cerevisiae expressing SARS-CoV PLpro, growth rescue; Potency, µM (highest dose often 32.9 µM), for the others: top-dose activity, positive = growth rescue, hits mostly activators; calls by dose curve; also: 0% is about no effect; nearly all actives have a fitted effect of over 55% in size
An asterisk follows results filed as active; [ ] = another dose, or the depositor's remark. Unless noted, calls follow the shape of the dose curve; as a rule, active = well fitted curve in the direction sought with a large enough effect; inconclusive = small, poorly fitted or top-dose-only effect, or another doubt; inactive = no such curve, though single readings can be large; an effect the other way counts as inactive or inconclusive. Potency is read from the fitted curve at half-maximal effect.

COc1ccc(CN(C(=O)Nc2cc(C)ccc2C)C2CCN(C(C)=O)CC2)cc1 was read as Sm TGR block 0%.
Screening O=C(CCS(=O)(=O)c1nc(-c2cccs2)cc(C(F)(F)F)n1)Nc1cc(Br)ccc1O returned Sm TGR block 18µM*.
`COc1cc(/C=C/c2nc3cc(Cl)ccc3c(=O)n2-c2cccc(C(F)(F)F)c2)cc(OC)c1OC` gave Sm TGR block 6%.
`Cc1onc(-c2c(F)cccc2Cl)c1C(=O)O/N=C(\N)c1ccc([N+](=O)[O-])o1` gave Pf growth 96h 12µM*, Sm TGR block inconclusive, Pf growth 48h 8.3µM* and SARS PLP yeast -6%.
`O=C(NCc1ccc2[nH]c3c(c2c1)CCCC3)c1ccc(S(=O)(=O)N2CCOCC2)cc1` gave Pf growth 96h inconclusive, Sm TGR block -1%, Pf growth 48h inconclusive and SARS PLP yeast 4%.
CCOC(=O)c1ccc(NC(=O)c2nc[nH]c2C(=O)N2CCN(C(=O)OC(C)(C)C)CC2)cc1 was read as Pf growth 96h inconclusive, Sm TGR block 5%, Pf growth 48h 13µM* and SARS PLP yeast 2%.
`COc1ccccc1N1CCN(C(=O)c2noc(C(C)C)c2[N+](=O)[O-])CC1` gave Pf growth 96h 13µM*, Sm TGR block -13%, Pf growth 48h 0% and SARS PLP yeast 1%.
CCC(Sc1nnc(-c2ccc(OC)cc2)c(-c2ccc(OC)cc2)n1)C(=O)Nc1cccc(OC)c1 (stereo unspecified) was read as Sm TGR block 12%.
For O=C(Cc1cccc2ccccc12)Nc1nnc(-c2cccc([N+](=O)[O-])c2)s1 the results were Pf growth 96h -37%, Sm TGR block -9%, Pf growth 48h 26% and SARS PLP yeast 13%.
COc1ccc(N2CCN(C(=O)CCCn3c(=O)c4cccn4c4cccnc43)CC2)cc1 was read as Pf growth 96h 43%, Sm TGR block -7%, Pf growth 48h 12µM* and SARS PLP yeast -3%.
Screening Cc1nn(C(C)C(=O)NC2CCCCC2)c(=O)c2nn(-c3ccccc3)c(C)c12 (stereo unspecified) returned Pf growth 96h 12µM*, Sm TGR block 0%, Pf growth 48h -3% and SARS PLP yeast -1%.
O=C(NCCc1cccs1)C12CN(Cc3ccccc3)CC1C(c1cccc([N+](=O)[O-])c1)=NO2 (stereo unspecified) was read as Pf growth 96h inconclusive, Sm TGR block -5%, Pf growth 48h 8.3µM* and SARS PLP yeast -13%.
COc1cc2nc(/C=C/c3cc(OC)c(OC)c(OC)c3)sc2cc1SC was read as Pf growth 96h -102%, Sm TGR block -9%, Pf growth 48h 2.6µM* and SARS PLP yeast -2%.
`CSCC[C@H](N)C(=O)N1CCC(C(=O)N[C@H](C(=O)NCc2ccccc2F)C(C)C)CC1` gave Pf growth 96h 2%, Sm TGR block -21%, Pf growth 48h 33% and SARS PLP yeast -1%.
For CC1COC(C)(CC(=O)NN2C(=O)c3ccccc3C2=O)O1 (stereo unspecified) the results were Pf growth 96h 2.6µM*, Sm TGR block -7%, Pf growth 48h 28% and SARS PLP yeast 0%.
For O=C(CCN1C(=O)c2ccccc2Sc2ncccc21)Nc1ccc(F)cc1F the results were Sm TGR block -11%.
`CSc1ncccc1C(=O)Nc1ccc2c(c1)OCCO2` gave SARS PLP yeast -9%.
For COc1ccc2cc3cc(C(=O)N4CCN(c5ccccn5)CC4)oc3nc2c1 the results were Pf growth 96h inconclusive, Sm TGR block -4%, Pf growth 48h -26% and SARS PLP yeast -2%.
`Cc1cc(O)c(C(c2ccc(F)cc2)N2CCCCC2)c(=O)n1Cc1ccco1` (stereo unspecified) gave Sm TGR block 20µM*.
`CCCCOc1ccccc1C1C(C(=O)OC)=C(C)N(C)C(C)=C1C(=O)OC` gave Pf growth 96h 24%, Sm TGR block -17%, Pf growth 48h 13µM* and SARS PLP yeast -38%.
Screening O=C(c1cnn2c(C(F)(F)F)cc(-c3ccco3)nc12)N1CCCCCC1 returned Pf growth 96h 1%, Sm TGR block inconclusive, Pf growth 48h inconclusive and SARS PLP yeast 5%.
Screening CN(/N=C/c1ccc(N(C)C)cc1)C1=NS(=O)(=O)c2ccccc21 returned Pf growth 96h -1%, Sm TGR block 5%, Pf growth 48h -16% and SARS PLP yeast 3%.
`CCCCC1(Cc2ccc([N+](=O)[O-])cc2)C(=O)N(c2ccccc2)N(c2ccccc2)C1=O` gave Pf growth 96h inconclusive, Sm TGR block 6%, Pf growth 48h 4.1µM* and SARS PLP yeast -41%.
`COc1ccc(/C(N)=N/OC(=O)c2c(-c3ccccc3Cl)noc2C)cc1OC` gave Pf growth 96h -7%, Sm TGR block -2%, Pf growth 48h inconclusive and SARS PLP yeast -1%.
O=C(C[n+]1ccccc1)Nc1ccccc1Br was read as Pf growth 96h -26%, Sm TGR block 0.1µM*, Pf growth 48h 40% and SARS PLP yeast 0%.
`CCOc1ccc(N2C(N)=NC(N)=NC2(C)C)cc1` gave Pf growth 96h 10%, Sm TGR block -2%, Pf growth 48h 0.13µM* and SARS PLP yeast -3%.
CCc1ccc(C2c3c(oc4ccc(C)cc4c3=O)C(=O)N2c2nc(C)c(C)s2)cc1 (stereo unspecified) was read as Sm TGR block 12%.
Screening O=C(NCc1ccco1)c1ccc(C(=O)NCc2ccco2)s1 returned Sm TGR block inconclusive, Pf growth 48h -8% and SARS PLP yeast -7%.
`COc1cc2c(cc1OC)C(COc1ccc(F)cc1)N(C(=O)c1ccco1)CC2` (stereo unspecified) gave Pf growth 96h inconclusive, Sm TGR block -23%, Pf growth 48h 12µM* and SARS PLP yeast -2%.
O=C1c2ccccc2[C@@H]2C[C@@H](O)[C@H](Nc3cccc(Cl)n3)CCN12 was read as SARS PLP yeast 1%.
`Cc1cc(C)c2oc(C(=O)Nc3sc4c(c3C(=O)NCc3ccco3)CCC4)cc(=O)c2c1` gave Sm TGR block 11%.
